{"source": "the supplement of paper PMC8728848", "assay_in_all_cases": "glycan array binding signal (z-score within array); higher = stronger binding", "conditions_in_all_cases": "glycan notation: IUPAC condensed, linker removed", "key": {"GalNAc(b1-3)GlcNAc": {"molecular_target": "GalNAc(b1-3)GlcNAc", "summary_of_the_method": "(§1)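 The Consortium for Functional Glycomics database supplied 3228 glycan arrays, of which those lacking an available protein sequence were dropped. The binding signal, a within-array Z-score, was averaged across arrays of the same protein sequence and across linkers. Negative scores can be read as non-binding.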"}, "GalNAc6S(b1-4)GlcNAc": {"molecular_target": "GalNAc6S(b1-4)GlcNAc", "summary_of_the_method": "as §1"}, "Glc(a1-6)Glc(a1-6)Glc": {"molecular_target": "Glc(a1-6)Glc(a1-6)Glc", "summary_of_the_method": "as §1"}, "[1]": {"molecular_target": "GlcNAc(a1-4)Gal(b1-4)GalNAc", "summary_of_the_method": "as §1"}, "[2]": {"molecular_target": "GlcNAc(a1-4)Gal(b1-4)GlcNAc(b1-3)Gal(b1-4)GlcNAc", "summary_of_the_method": "as §1"}, "[3]": {"molecular_target": "GlcNAc(a1-4)Gal(b1-4)GlcNAc(b1-3)Gal(b1-4)[Fuc(a1-3)]GlcNAc(b1-3)Gal(b1-4)[Fuc(a1-3)]GlcNAc", "summary_of_the_method": "as §1"}, "[4]": {"molecular_target": "GlcNAc(b1-3)Gal(b1-4)GlcNAc(b1-2)[GlcNAc(b1-3)Gal(b1-4)GlcNAc(b1-6)]Man(a1-6)[GlcNAc(b1-3)Gal(b1-4)GlcNAc(b1-2)Man(a1-3)]Man(b1-4)GlcNAc(b1-4)GlcNAc", "summary_of_the_method": "as §1"}, "[5]": {"molecular_target": "GlcNAc(b1-3)Gal(b1-4)GlcNAc(b1-3)Gal(b1-4)GlcNAc(b1-2)Man(a1-3)[GlcNAc(b1-3)Gal(b1-4)GlcNAc(b1-3)Gal(b1-4)GlcNAc(b1-2)Man(a1-6)]Man(b1-4)GlcNAc(b1-4)GlcNAc", "summary_of_the_method": "as §1"}, "[6]": {"molecular_target": "GlcNAc(b1-3)Gal(b1-4)GlcNAc(b1-3)Gal(b1-4)GlcNAc(b1-2)[GlcNAc(b1-3)Gal(b1-4)GlcNAc(b1-3)Gal(b1-4)GlcNAc(b1-6)]Man(a1-6)[GlcNAc(b1-3)Gal(b1-4)GlcNAc(b1-3)Gal(b1-4)GlcNAc(b1-2)Man(a1-3)]Man(b1-4)GlcNAc(b1-4)[Fuc(a1-6)]GlcNAc", "summary_of_the_method": "as §1"}, "[7]": {"molecular_target": "GlcNAc(b1-3)Gal(b1-4)GlcNAc(b1-3)Gal(b1-4)GlcNAc(b1-3)Gal(b1-4)GlcNAc(b1-2)[GlcNAc(b1-3)Gal(b1-4)GlcNAc(b1-3)Gal(b1-4)GlcNAc(b1-3)Gal(b1-4)GlcNAc(b1-6)]Man(a1-6)[GlcNAc(b1-3)Gal(b1-4)GlcNAc(b1-3)Gal(b1-4)GlcNAc(b1-3)Gal(b1-4)GlcNAc(b1-2)Man(a1-3)]Man(b1-4)GlcNAc(b1-4)[Fuc(a1-6)]GlcNAc", "summary_of_the_method": "as §1"}, "[8]": {"molecular_target": "GlcNAc6S(b1-3)Gal(b1-4)GlcNAc", "summary_of_the_method": "as §1"}, "Kdn(a2-3)Gal(b1-3)GalNAc": {"molecular_target": "Kdn(a2-3)Gal(b1-3)GalNAc", "summary_of_the_method": "as §1"}, "[9]": {"molecular_target": "Man(a1-2)Man(a1-3)[Man(a1-2)Man(a1-6)]Man", "summary_of_the_method": "as §1"}, "Neu5Ac(a2-3)Gal(b1-4)Glc": {"molecular_target": "Neu5Ac(a2-3)Gal(b1-4)Glc", "summary_of_the_method": "as §1"}, "[10]": {"molecular_target": "Neu5Ac(a2-3)Gal(b1-4)GlcNAc(b1-2)Man(a1-3)[Neu5Ac(a2-3)Gal(b1-4)GlcNAc(b1-2)Man(a1-6)]Man(b1-4)GlcNAc(b1-4)[Fuc(a1-6)]GlcNAc", "summary_of_the_method": "as §1"}, "[11]": {"molecular_target": "Neu5Ac(a2-3)Gal(b1-4)GlcNAc(b1-2)[Neu5Ac(a2-3)Gal(b1-4)GlcNAc(b1-4)]Man(a1-3)[GlcNAc(b1-4)][Neu5Ac(a2-3)Gal(b1-4)GlcNAc(b1-2)[Neu5Ac(a2-3)Gal(b1-4)GlcNAc(b1-6)]Man(a1-6)]Man(b1-4)GlcNAc(b1-4)GlcNAc", "summary_of_the_method": "as §1"}, "[12]": {"molecular_target": "Neu5Ac(a2-3)Gal(b1-4)GlcNAc(b1-3)Gal(b1-4)GlcNAc(b1-3)Gal(b1-4)GlcNAc(b1-2)Man(a1-3)[Neu5Ac(a2-3)Gal(b1-4)GlcNAc(b1-3)Gal(b1-4)GlcNAc(b1-3)Gal(b1-4)GlcNAc(b1-2)Man(a1-6)]GalNAc", "summary_of_the_method": "as §1"}, "[13]": {"molecular_target": "Neu5Ac(a2-3)Gal(b1-4)GlcNAc(b1-6)GalNAc", "summary_of_the_method": "as §1"}, "[14]": {"molecular_target": "Neu5Ac(a2-3)Gal(b1-4)GlcNAc6S", "summary_of_the_method": "as §1"}, "[15]": {"molecular_target": "Neu5Ac(a2-3)Gal(b1-4)[Fuc(a1-3)]GlcNAc(b1-2)Man", "summary_of_the_method": "as §1"}, "[16]": {"molecular_target": "Neu5Ac(a2-6)Gal(b1-4)GlcNAc(b1-3)Gal(b1-4)GlcNAc(b1-2)Man(a1-3)[Neu5Ac(a2-6)Gal(b1-4)GlcNAc(b1-3)Gal(b1-4)GlcNAc(b1-2)Man(a1-6)]GalNAc", "summary_of_the_method": "as §1"}, "[17]": {"molecular_target": "Neu5Ac(a2-6)Gal(b1-4)GlcNAc(b1-3)Gal(b1-4)GlcNAc(b1-3)Gal(b1-4)GlcNAc(b1-2)Man(a1-3)[Neu5Ac(a2-6)Gal(b1-4)GlcNAc(b1-3)Gal(b1-4)GlcNAc(b1-3)Gal(b1-4)GlcNAc(b1-2)Man(a1-6)]GalNAc", "summary_of_the_method": "as §1"}, "[18]": {"molecular_target": "Neu5Ac(a2-6)Gal(b1-4)GlcNAc(b1-6)[Gal(b1-3)]GalNAc", "summary_of_the_method": "as §1"}, "[19]": {"molecular_target": "Neu5Ac(a2-8)Neu5Ac(a2-3)[GalNAc(b1-4)]Gal(b1-4)Glc", "summary_of_the_method": "as §1"}, "[20]": {"molecular_target": "Neu5Ac(a2-8)Neu5Ac(a2-8)Neu5Ac(a2-3)Gal(b1-4)Glc", "summary_of_the_method": "as §1"}, "[21]": {"molecular_target": "Neu5Gc(a2-8)Neu5Ac(a2-3)Gal(b1-4)GlcNAc", "summary_of_the_method": "as §1"}}, "note": "This is one part of a sample in which the strongest signals are shown more often than they occur."}
{"binder": "TIM1 (protein) ADGIQSVKVGGEAGPSVTLPCHYSGAVTSMCWNRGSCSLFTCQNGIVWTNGTHVTYRKDTRYKLLGDLSRRDVSLTIENTAVSDSGVYCCRVEHRGWFNDMKITVSLEIVPPHHHHHH", "values": [{"measurement": "glycan array binding signal (z-score)", "setting": "GalNAc(b1-3)GlcNAc", "result": -0.188}, {"measurement": "glycan array binding signal (z-score)", "setting": "GalNAc6S(b1-4)GlcNAc", "result": -0.269}, {"measurement": "glycan array binding signal (z-score)", "setting": "Glc(a1-6)Glc(a1-6)Glc", "result": -0.212}, {"measurement": "glycan array binding signal (z-score)", "setting": "[1]", "result": 0.413}, {"measurement": "glycan array binding signal (z-score)", "setting": "[2]", "result": -0.125}, {"measurement": "glycan array binding signal (z-score)", "setting": "[3]", "result": 2.32}, {"measurement": "glycan array binding signal (z-score)", "setting": "[4]", "result": 1.97}, {"measurement": "glycan array binding signal (z-score)", "setting": "[5]", "result": 5.59}, {"measurement": "glycan array binding signal (z-score)", "setting": "[6]", "result": 1.97}, {"measurement": "glycan array binding signal (z-score)", "setting": "[7]", "result": 1.02}, {"measurement": "glycan array binding signal (z-score)", "setting": "[8]", "result": -0.142}, {"measurement": "glycan array binding signal (z-score)", "setting": "Kdn(a2-3)Gal(b1-3)GalNAc", "result": 0.111}, {"measurement": "glycan array binding signal (z-score)", "setting": "[9]", "result": -0.292}, {"measurement": "glycan array binding signal (z-score)", "setting": "Neu5Ac(a2-3)Gal(b1-4)Glc", "result": 0.916}, {"measurement": "glycan array binding signal (z-score)", "setting": "[10]", "result": -0.132}, {"measurement": "glycan array binding signal (z-score)", "setting": "[11]", "result": -0.288}, {"measurement": "glycan array binding signal (z-score)", "setting": "[12]", "result": 4.84}, {"measurement": "glycan array binding signal (z-score)", "setting": "[13]", "result": -0.189}, {"measurement": "glycan array binding signal (z-score)", "setting": "[14]", "result": -0.181}, {"measurement": "glycan array binding signal (z-score)", "setting": "[15]", "result": -0.204}, {"measurement": "glycan array binding signal (z-score)", "setting": "[16]", "result": 1.3}, {"measurement": "glycan array binding signal (z-score)", "setting": "[17]", "result": 5.74}, {"measurement": "glycan array binding signal (z-score)", "setting": "[18]", "result": -0.075}, {"measurement": "glycan array binding signal (z-score)", "setting": "[19]", "result": -0.183}, {"measurement": "glycan array binding signal (z-score)", "setting": "[20]", "result": -0.195}, {"measurement": "glycan array binding signal (z-score)", "setting": "[21]", "result": -0.137}]}
